Results taken from the supplement of paper PMC6607015.
Counter-ions that a name gives are not always drawn.

Columns and labels:
Settings in all cases: compound concentration in added solution (µM; 5 µl added to 20 µl cells): 10; 18 h
A431 [1] = assay: LBPA endosome anti-LBPA integrated intensity (sum per cell), Z-score; higher = more LBPA staining
Summary of the method: (§1)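 In duplicate 384-well imaging plates, 3,500 HeLa MZ or A431 cells in 20 µl per well were seeded onto 5 µl of 10 µM compound solution. The cells were incubated for 18 h, fixed in 4% PFA and stained with 6C4 anti-LBPA antibody, filipin, propidium iodide and CellTracker green before four 20× images were acquired per well. Values are AcuityXpress-normalised Z-scores of per-cell integrated LBPA or filipin intensity, obtained by MetaXpress segmentation over the whole cell or in LBPA endosomes.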

HeLa MZ [2] = assay: as above
Summary of the method: as §1

A431 [3] = assay: whole-cell filipin (free cholesterol) integrated intensity, Z-score; higher = more cholesterol staining
Summary of the method: as §1

HeLa MZ [4] = assay: as above
Summary of the method: as §1

A431 [5] = assay: filipin (cholesterol) integrated intensity within LBPA endosomes, Z-score; higher = more cholesterol in LBPA endosomes
Summary of the method: as §1

HeLa MZ [6] = assay: as above
Summary of the method: as §1

Row | Compound | LBPA endosome anti-LBPA integrated intensity (z-score) (A431 [1]) | LBPA endosome anti-LBPA integrated intensity (z-score) (HeLa MZ [2]) | whole-cell filipin (z-score) (A431 [3]) | whole-cell filipin (z-score) (HeLa MZ [4]) | filipin (z-score) (A431 [5]) | filipin (z-score) (HeLa MZ [6])
1 | Cc1ccc2c(c1)c1c3n2CCNC3CCC1 (centres undefined) [Pirlindole mesylate] | 0.0753 | 0.024 | 0.654 | 0.474 | 0.437 | 0.263
2 | C[C@@H](O)[C@H]1C(=O)N2C(C(=O)O)=C(S[C@@H]3CN[C@H](C(=O)N(C)C)C3)[C@H](C)[C@H]12 [Meropenem] | -0.501 | -0.52 | 0.0963 | -0.649 | -0.531 | -0.725
3 | CC(C)(C)C(=O)OCOC(=O)[C@@H]1N2C(=O)[C@@H](/N=C/N3CCCCCC3)[C@H]2SC1(C)C [Pivmecillinam hydrochloride] | -0.535 | -0.482 | -0.185 | -0.0756 | -0.424 | -0.445
4 | CC(N)CCCC(C)(C)O (centres undefined) [Heptaminol hydrochloride] | -0.451 | -1.1 | -0.647 | -0.285 | -0.442 | -0.477
5 | Oc1c(Cl)cc(Cl)c2cccnc12 [Chloroxine] | -0.792 | -1.58 | -0.709 | -1.27 | -0.75 | -0.803
6 | Nc1ccc(S(=O)(=O)Nc2cnc3ccccc3n2)cc1 [Sulfaquinoxaline sodium salt] | -0.491 | -0.359 | -0.235 | -0.279 | -0.43 | -0.432
7 | C[C@@H]1CN(c2c(F)c(N)c3c(=O)c(C(=O)O)cn(C4CC4)c3c2F)C[C@H](C)N1 [Sparfloxacin] | -0.202 | 0.876 | 0.309 | 0.295 | -0.322 | -0.143
8 | CCN1CCC[C@H]1CNC(=O)c1c(O)c(Cl)cc(Cl)c1OC [Raclopride] | -0.484 | -0.235 | -0.93 | -0.588 | -0.489 | -0.47
9 | C#C[C@]1(O)CC[C@H]2[C@@H]3CCC4=CC(=O)CC[C@@H]4[C@H]3CC[C@@]21CC [Norgestrel-(-)-D] | -0.501 | -0.275 | -0.421 | -0.79 | -0.478 | -0.446
10 | NC(CO)C(=O)NNCc1ccc(O)c(O)c1O (centres undefined) [Benserazide hydrochloride] | -0.379 | 0.144 | -0.376 | -0.254 | -0.42 | -0.5
11 | CN(C)CCC[C@@]1(c2ccc(F)cc2)OCc2cc(C#N)ccc21 [Escitalopram] | -0.359 | 1.34 | 0.0689 | 0.675 | -0.134 | 0.883
12 | Nc1nc(O)c2ncn(CCC(CO)CO)c2n1 [Penciclovir] | -0.596 | -1.08 | -0.223 | 0.234 | -0.512 | -0.438
13 | CN1[C@@H]2CC[C@H]1C[C@@H](OC(=O)C(O)c1ccccc1)C2 (mixture of isomers) [Homatropine hydrobromide (R,S)] | -0.625 | -0.216 | -0.825 | -0.838 | -0.591 | -0.57
14 | CCCCOC(=O)c1ccc(O)cc1 [Butylparaben] | -0.425 | -0.532 | -0.203 | -0.161 | -0.376 | -0.449
15 | Cc1c(NC(=O)c2cccnc2)c(=O)n(-c2ccccc2)n1C [Nifenazone] | -0.531 | -0.887 | -0.738 | -0.647 | -0.626 | -0.754
16 | CC/C(=C(\c1ccccc1)c1ccc(OCCN(C)C)cc1)c1ccccc1 [Tamoxifen citrate] | 2.11 | 0.441 | 0.819 | 0.438 | 2.05 | 2.47
17 | COC1=C(OC)C(=O)C(CCCCCCCCCCO)=C(C)C1=O [Idebenone] | -0.691 | -0.73 | -0.893 | -0.402 | -0.585 | -0.582
18 | NCCc1ccc(O)c(O)c1 [Dopamine hydrochloride] | -0.272 | 0.0633 | 0.184 | -0.446 | -0.377 | -0.485
19 | c1ccc(-c2ccc(C(c3ccccc3)n3ccnc3)cc2)cc1 (centres undefined) [Bifonazole] | -0.285 | 0.816 | 0.345 | 0.00932 | -0.374 | -0.192
20 | CC(C)(C)C(=O)OCOC(=O)[C@@H]1N2C(=O)[C@@H](NC(=O)[C@H](N)c3ccccc3)[C@H]2SC1(C)C [Pivampicillin] | -0.161 | 0.0846 | 0.0929 | -0.0816 | -0.266 | -0.41
21 | NC(=O)c1cnccn1 [Pyrazinamide] | -0.586 | -0.505 | -0.486 | -0.665 | -0.578 | -0.581
22 | COc1ccc(-c2cc(=O)c3c(O)cc(O[C@@H]4O[C@H](CO[C@@H]5O[C@@H](C)[C@H](O)[C@@H](O)[C@H]5O)[C@@H](O)[C@H](O)[C@H]4O)cc3o2)cc1O [Diosmin] | -0.501 | -0.4 | -0.678 | -0.378 | -0.518 | -0.715
23 | C[n+]1ccccc1/C=N/O [Pralidoxime chloride] | -0.559 | -0.678 | -0.432 | -0.212 | -0.503 | -0.574
24 | CC(=O)Oc1ccccc1C(=O)O [Acetylsalicylic acid] | -0.437 | -1.33 | -0.0786 | -0.536 | -0.409 | -0.51
25 | Cn1c(=O)c2[nH]cnc2n(C)c1=O [Aminophylline] | -0.25 | 0.505 | -0.204 | 0.324 | -0.281 | -0.178

Row | Compound | LBPA endosome anti-LBPA integrated intensity (z-score) (A431 [1]) | LBPA endosome anti-LBPA integrated intensity (z-score) (HeLa MZ [2]) | whole-cell filipin (z-score) (A431 [3]) | whole-cell filipin (z-score) (HeLa MZ [4]) | filipin (z-score) (A431 [5]) | filipin (z-score) (HeLa MZ [6])
26 | Clc1ccc(C(Cn2ccnc2)OCc2ccsc2Cl)c(Cl)c1 (centres undefined) [Tioconazole] | -0.225 | 0.542 | -0.125 | -0.75 | -0.053 | -0.127
27 | CCOC(=O)C1=C(C)NC(C)=C(C(=O)OCC)C1c1ccccc1/C=C/C(=O)OC(C)(C)C [Lacidipine] | 0.359 | 1.4 | 0.71 | 1.28 | 0.446 | 0.927
28 | CO[C@H]1/C=C/O[C@@]2(C)Oc3c(C)c(O)c4c(O)c(c(/C=N/N5CCN(C)CC5)c(O)c4c3C2=O)NC(=O)/C(C)=C\C=C\[C@H](C)[C@H](O)[C@@H](C)[C@@H](O)[C@@H](C)[C@H](OC(C)=O)[C@@H]1C [Rifampicin] | -0.422 | -0.231 | -0.651 | -0.372 | -0.402 | -0.338
29 | Cc1cc(NC(=O)C2=C(O)c3ccccc3S(=O)(=O)N2C)no1 [Isoxicam] | -0.656 | -1.14 | -0.786 | -0.746 | -0.604 | -0.633
30 | Cc1cc2c(s1)Nc1ccccc1N=C2N1CCN(C)CC1 [Olanzapine] | 0.0572 | 1.62 | 0.197 | 0.311 | 0.151 | 0.615
31 | C=C[C@H]1CN2CC[C@H]1C[C@@H]2[C@@H](O)c1ccnc2ccc(OC)cc12 [Quinidine hydrochloride monohydrate] | 0.635 | 0.796 | 0.722 | -0.0406 | 0.638 | 0.436
32 | CC(=O)O[C@H]1C[C@@]2(C)[C@@H](C[C@@H](O)[C@H]3[C@@]4(C)CC[C@@H](O)[C@@H](C)[C@@H]4CC[C@@]32C)/C1=C(\CCC=C(C)C)C(=O)O [Fusidic acid sodium salt] | -0.322 | 0.503 | -0.581 | 0.0569 | -0.49 | -0.416
33 | O=C(O)c1cc(-c2ccc(F)cc2F)ccc1O [Diflunisal] | -0.321 | -0.139 | -0.11 | -0.25 | -0.434 | -0.569
34 | COc1cc2nc(N3CCN(C(=O)c4ccco4)CC3)nc(N)c2cc1OC [Prazosin hydrochloride] | 2.82 | 1.41 | 1.2 | 0.626 | 0.829 | 0.146
35 | CCOc1ccc(Cc2nccc3cc(OCC)c(OCC)cc23)cc1OCC [Ethaverine hydrochloride] | 0.203 | 2.53 | 0.476 | 0.57 | -0.238 | 0.366
36 | CC(C)(C)NC[C@H](O)c1ccc(O)c(CO)c1 [Levalbuterol hydrochloride] | -0.401 | -1.22 | 0.171 | -0.774 | -0.471 | -0.476
37 | C[C@H]1NC(=O)NC1=O [Methylhydantoin-5-(D)] | -0.487 | -0.363 | -0.289 | -0.267 | -0.458 | -0.381
38 | COc1ccc(C(Cl)=C(c2ccc(OC)cc2)c2ccc(OC)cc2)cc1 [Chlorotrianisene] | -0.163 | -0.13 | 0.392 | -0.127 | -0.183 | -0.174
39 | CNC(C)CCC=C(C)C (centres undefined) [Isometheptene mucate] | -0.484 | -0.292 | 0.117 | -0.234 | -0.458 | -0.578
40 | Nc1cc(C(Cl)=C(Cl)Cl)c(S(N)(=O)=O)cc1S(N)(=O)=O [Clorsulon] | -0.372 | 0.212 | -0.73 | -0.454 | -0.454 | -0.586
41 | NS(=O)(=O)Cc1noc2ccccc12 [Zonisamide] | -0.257 | 0.173 | -0.0819 | 0.0656 | -0.385 | -0.275
42 | CN[C@@H]1[C@H](O[C@H]2[C@H](O[C@H]3[C@H](O)[C@@H](O)[C@H](NC(=N)N)[C@@H](O)[C@@H]3NC(=N)N)O[C@@H](C)[C@]2(O)CO)O[C@@H](CO)[C@H](O)[C@H]1O [Dihydrostreptomycin sulfate] | -0.602 | -1.07 | -1 | -0.938 | -0.56 | -0.704
43 | Cc1cc(CC(=O)O)n(C)c1C(=O)c1ccc(Cl)cc1 [Zomepirac sodium salt] | -0.359 | 0.635 | -0.277 | 0.00846 | -0.413 | -0.439
44 | NC(=O)c1ncn([C@@H]2O[C@H](CO)[C@@H](O)[C@H]2O)n1 [Ribavirin] | -0.391 | -0.778 | -0.377 | -0.839 | -0.376 | -0.688
45 | CC(C)N1CCN(c2ccc(OCC3COC(Cn4cncn4)(c4ccc(Cl)cc4Cl)O3)cc2)CC1 (centres undefined) [Terconazole] | 3.33 | 2.49 | 1.58 | 1.5 | 3.31 | 4.7
46 | CCN1CCCC1CNC(=O)c1cc(S(N)(=O)=O)ccc1OC (centres undefined) [Sulpiride] | -0.472 | -0.315 | -0.817 | -0.434 | -0.518 | -0.501
47 | COc1ccc2c(c1)c(CC(=O)OCC(=O)O)c(C)n2C(=O)c1ccc(Cl)cc1 [Acemetacin] | -0.545 | -0.702 | -1.02 | -0.542 | -0.556 | -0.644
48 | Cn1ccnc1S [Methimazole] | -0.549 | -0.811 | -0.397 | -0.237 | -0.496 | -0.58
49 | COc1ccc(CC2c3cc(OC)c(OC)cc3CC[N+]2(C)CCC(=O)OCCCCCOC(=O)CC[N+]2(C)CCc3cc(OC)c(OC)cc3C2Cc2ccc(OC)c(OC)c2)cc1OC (centres undefined) [Atracurium besylate] | -0.229 | -0.154 | -0.0896 | -0.584 | -0.0589 | 0.0777
